Reference: PubChem BioAssay (NCI)
This is part of a sample that, as a whole, favours compounds with a hit. Of some 83,000 tested, about 20% had one in any assay.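 Growth was measured after 48 h exposure to one concentration of compound in 96-well plates. Values under 10 count as active.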 Unmarked numbers belong to inactive results. Calls of active or inactive are those of the source.

How the values were obtained:
Test in all cases: NCI-60 one-dose screen, 48 h (100 = growth as untreated, 0 = no growth, -100 = all killed)
Conditions in all cases: 10 µM unless noted
[1] = tested on: DU-145 prostate
[2] = tested on: K-562 leukemia
[3] = tested on: MALME-3M melanoma
[4] = tested on: MDA-MB-231 breast
[5] = tested on: RXF 393 renal
[6] = tested on: SF-268 CNS
[7] = tested on: SF-295 CNS
[8] = tested on: SF-539 CNS
[9] = tested on: UACC-257 melanoma
[10] = tested on: M14 melanoma

SMILES	growth [1]	growth [2]	growth [3]	growth [4]	growth [5]	growth [6]	growth [7]	growth [8]	growth [9]	growth [10]
CC1=C(SCCC(=O)OC(C[Se]C2=C(C)C(=O)c3ccccc3C2=O)C(=O)NC(C)(C)C)C(=O)c2ccccc2C1=O (stereo not given)	-99% (active)	7.31% (active)	-74.9% (active)	-58% (active)	-89.1% (active)	-96.2% (active)	-30.9% (active)	-99.8% (active)	-88.1% (active)	-84.1% (active)
CC(=O)N1CCN(c2ccc(OCC3CO[C@](Cn4ccnc4)(c4ccc(Cl)cc4Cl)O3)cc2)CC1 (stereo not given in full)	105%	56.6%	77.4%	77.5%	80.6%	96%	97.6%	91%	83.7%	83.8%
NC(=O)Nc1ccc2ncnc(Nc3ccc(Cl)cc3)c2c1	52%	71.4%	117%	89.3%	93.7%	79.7%	90.7%	95.7%	100%	107%
NCCCNc1nc2ccccc2c2c(=O)c3cc(F)cc(Cl)c3sc12	64.1%	-17.7% (active)	106%	51.4%	73.6%	79.9%	102%	83%	114%	90.4%
CN(C)CCN1CCN(c2ncccc2C2Nc3ccccc3-n3cccc32)CC1 (stereo not given)	110%	89.4%	106%	93.6%	101%	92.3%	103%	101%	101%	106%
CCCCCCn1c(-c2ccc(C(=O)O/N=C(\N)c3ccc4c(c3)OCO4)cc2)nc(-c2ccccc2)c1-c1ccccc1	0.0183% (active)	-29.7% (active)	28.1%	26.3%	-27.2% (active)	41.1%	30.6%	-30.2% (active)	62%	56.2%
CCOC(=O)c1cn2ncnc(Oc3ccc(NC(=O)NCCN(C)C)c(Cl)c3)c2c1C	86.8%	4.33% (active)	58.9%	65.2%	55.6%	65.1%	94.6%	71.5%	-4.6% (active)	-40.6% (active)
Cc1ccc(NC2=C(Cl)C(=O)c3nc(C)ccc3C2=O)cc1	-62.2% (active)	6.64% (active)	-37.4% (active)	-80.3% (active)	-57.2% (active)	66.8%	62.1%	-85.6% (active)	-73.8% (active)	29.1%
CCOc1c(B(O)O)cccc1-c1nc2ccc3[nH]ncc3c2c2c1CCCC2	66.9%	63.4%	101%	33.9%	-5.22% (active)	58.6%	59.3%	18.6%	135%	120%
NS(=O)(=O)c1ccc(-n2nc(C(=O)N/N=C\c3ccc(F)cc3)cc2-c2ccc(Br)cc2)cc1	93.4%	18%	68.3%	85.3%	77.8%	82.2%	74.6%	89.7%	86.1%	79.7%
Fc1cc(-c2nnc3sc(-c4ccc(Cl)cc4Cl)nn23)c(Cl)cc1Cl	92.7%	107%	52.3%	74.8%	65.4%	71.5%	78.4%	108%	85.1%	97.5%
c1ccc(Nc2cc(-c3cccnc3)[nH]n2)cc1	100%	101%	118%	107%	107%	85.8%	97.6%	70.2%	100%	117%
O=C(N/N=C/[C@H](O)[C@@H](O)[C@@H](O)[C@H](O)CO)c1ccc(NC(=O)c2cccnc2)cc1	119%	110%	108%	100%	121%	103%	102%	106%	102%	114%
Fc1cc2c(cc1Cl)N(c1ncnc3ccc(-c4cnc5cnccn45)cc13)CC2	74.7%	75.2%	91.3%	77.5%	62%	81%	107%	84.6%	109%	80.2%
Oc1ccc(-c2nc3ccc4[nH]ncc4c3c3c2CCCC3)c2cccnc12	11.6%	7.23% (active)	-3.69% (active)	18.8%	-9.52% (active)	0.245% (active)	-4.23% (active)	-1.03% (active)	-20.4% (active)	3.35% (active)
C[C@H](C(=O)Nc1ccc(S(N)(=O)=O)cc1)S(=O)(=O)c1ccccc1	108%	106%	101%	114%	88.1%	102%	94.6%	102%	103%	104%
Cc1nc2cnc(N)c(C#Cc3cncc(C(=O)Nc4ccc(CN5CCN(C)CC5)c(C(F)(F)F)c4)c3)c2nc1C	8.22% (active)	7.33% (active)	-40.5% (active)	-12.3% (active)	-68.3% (active)	8% (active)	36%	-23.3% (active)	-25.8% (active)	-55.6% (active)
C/C(=C(/c1ccccc1)c1ccc(N2C(=O)c3cccc4c(N5CCN(C)CC5)ccc(c34)C2=O)cc1)c1ccccc1	82.8%	9.2% (active)	81.4%	94.5%	74.8%	96.2%	83.3%	72.3%	79.8%	85.6%
CCOC(=O)C1=C(N)Oc2c(sc3c(C)cccc23)C1c1ccc(OC)cc1 (stereo not given)	50.5%	10.5%	43.9%	46.3%	29.8%	51%	19.4%	15.4%	46.8%	21.7%
Cc1nc2ccccc2n1CC1C(=O)NC(=O)NC1=O	117%	94.8%	106%	114%	123%	106%	102%	100%	101%	110%
CC1(C)C2CC1C1(/C=N/NC(N)=S)C(C2)C(C#N)(C#N)C1(C#N)C#N (stereo not given)	82.6%	13.6%	67%	57.3%	71.7%	97.4%	111%	101%	79.9%	87.6%
